Source: the supplement of paper PMC10981050
Where a name gives a salt, the structure may show the parent alone.

System: MOLM14
Assay: cell viability relative to vehicle control; higher = less cytotoxic
Settings: 10 µM; SRSF2 genotype: SRSF2 P95H/wt
Procedure, shortened: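 After removal of identity-inconsistent compounds, the Selleck bioactive, kinase and epigenetic probe libraries were screened on CRISPR-edited mutant clones and isogenic wild-type clones of four leukaemia lines. Plates were 384-well, each well holding 2000 cells in 50 µL medium and receiving a single 10 µM acoustically dispensed dose. CellTiter-Glo luminescence was read 48 h later, after the supernatant was taken off. Genedata Screener was used to express viability as percent of the on-plate vehicle control.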

Compound	cell viability [%]
CCCCOc1nc(N)c2c(n1)N(Cc1cccc(CN3CCCC3)c1)CC(=O)N2	97.2
CCOC(=O)[C@H](CCc1ccccc1)N[C@@H](C)C(=O)N1Cc2cc(OC)c(OC)cc2C[C@H]1C(=O)O [Moexipril HCl]	106
CS(=O)(=O)c1ccc(C2=C(c3ccccc3)C(=O)OC2)cc1 [Rofecoxib (Vioxx)]	94.7
CN(CCOc1ccc(CC2SC(=O)NC2=O)cc1)c1ccccn1 (stereo unspecified) [Rosiglitazone HCl]	103
Cc1cc(NC(=O)Nc2ccc(N(C)C)cc2)c2cc(F)cc(F)c2n1	102
CCN(CCCc1ccccc1)CCCc1ccccc1 [Alverine Citrate]	80.3
COc1ccc(C2CC(=O)c3c(O)cc(OC4OC(COC5OC(C)C(O)C(O)C5O)C(O)C(O)C4O)cc3O2)cc1OC (stereo unspecified) [Methyl-Hesperidin]	108
CNC(=O)CN1CCC(Oc2cc3c(Nc4cccc(Cl)c4F)ncnc3cc2OC)CC1	79.5
CC1OC(OC2C(CO)OC(OCC3OC(OC(=O)C45CCC(C)(C)CC4C4=CCC6C7(C)CCC(OC8OCC(O)C(O)C8O)C(C)(CO)C7CCC6(C)C4(C)CC5)C(O)C(O)C3O)C(O)C2O)C(O)C(O)C1O (stereo unspecified) [Hederacoside D]	105
C=C[C@@H]1C[C@]1(NC(=O)[C@@H]1C[C@@H](Oc2ncc(OC)c3ccc(Cl)cc23)CN1C(=O)[C@@H](NC(=O)OC(C)(C)C)C(C)(C)C)C(=O)NS(=O)(=O)C1CC1 [Asunaprevir]	96.3
C=C(Cc1ccccc1Cl)C(=O)OCC	96.2
O=C(O)C1=C(CSc2nnnn2CS(=O)(=O)O)CS[C@@H]2[C@H](NC(=O)[C@H](O)c3ccccc3)C(=O)N12 [Cefonicid sodium]	96.3
Fc1ccc(Cl)cc1-c1nc(Nc2ccncc2)c2nccnc2n1	108
Cc1cccc(Nc2nc(-c3ccncc3)cs2)c1	74.2
COc1cc([C@H]2OC[C@H]3[C@@H]2CO[C@@H]3c2ccc(O[C@@H]3O[C@H](CO)[C@@H](O)[C@H](O)[C@H]3O)c(OC)c2)ccc1O[C@@H]1O[C@H](CO)[C@@H](O)[C@H](O)[C@H]1O [Pinoresinol diglucoside]	105
C1=Cc2ccccc2Nc2ccccc21 [Iminostilbene]	105
O=C(O)CSc1nnc(Br)n1-c1ccc(C2CC2)c2ccccc12 [Lesinurad]	98.7
CCCCN(Cc1ccc(C(=O)NO)cc1)C(=O)Nc1ccccc1 [Nexturastat A]	7.82
CC(C)c1cc2c(N3CCN(C4=NCC(C)(C)S4)CC3)ncnc2s1 [MI-3 (Menin-MLL Inhibitor)]	72.2
Clc1ccc(CSC(Cn2ccnc2)c2ccc(Cl)cc2Cl)cc1 (stereo unspecified) [Sulconazole Nitrate]	45.7
CC1=CC(=O)CC(C)(C)C1=O [Ketoisophorone]	101
CN1CCc2c(c3ccccc3n2Cc2ccc(C(=O)NO)cc2)C1 [Tubastatin A hydrochloride]	43.8
CCC[C@@H]1C[C@@H](C(=O)N[C@@H]([C@H]2O[C@H](SC)[C@H](O)[C@@H](O)[C@H]2O)[C@@H](C)O)N(C)C1 [Lincomycin hydrochloride (Lincocin)]	92.6
COc1cc2c(cc1OC)-c1cc3ccc(OC)c(OC)c3c[n+]1CC2 [Palmatine chloride]	82.6
COc1ccc(C(=O)CC2(O)C(=O)Nc3c(Cl)ccc(Cl)c32)cc1 (stereo unspecified)	6.9
CCNC(=O)Nc1ccc(-c2nc(N3CCOC[C@@H]3C)c3c(n2)C(C)(C)S(=O)(=O)C3)cc1	33.5
C=C[C@]1(C)C[C@@H](OC(=O)CSCCN(CC)CC)[C@]2(C)[C@H](C)CC[C@]3(CCC(=O)[C@H]32)[C@@H](C)[C@@H]1O [Tiamulin]	84
Oc1ccc(Nc2nc(-c3ccc(Cl)cc3)cs2)cc1	40.9
CCC1=C[C@@H]2CN(C1)Cc1c([nH]c3ccccc13)[C@@](C(=O)OC)(c1cc3c(cc1OC)N(C)[C@H]1[C@@](O)(C(=O)OC)[C@H](OC(C)=O)[C@]4(CC)C=CCN5CC[C@]31[C@@H]54)C2 [Vinorelbine Tartrate]	0.68
COc1cc(O)c(C(=O)c2ccccc2)cc1S(=O)(=O)O [Sulisobenzone]	97.8

Same assay, conditions: 10 µM; SRSF2 genotype: SRSF2 wt/wt

Compound	cell viability [%]
CCN(Cc1ccncc1)C(=O)C(CO)c1ccccc1 (stereo unspecified) [Tropicamide]	106
CN(C)C1CCN(C(=O)c2ccc(NC(=O)Nc3ccc(-c4nc(N5CCOCC5)nc(N5CCOCC5)n4)cc3)cc2)CC1	21.3
COc1cc2nc(N3CCN(C(=O)c4ccco4)CC3)nc(N)c2cc1OC [Prazosin HCl]	97
O=C(c1cccc(Br)c1)N1CCC(N2CCCC2)CC1	105
CC(=O)Oc1ccc2c(c1)Oc1cc(OC(C)=O)ccc1C21OC(=O)c2cc(C(=O)ON3C(=O)CCC3=O)ccc21.CC(=O)Oc1ccc2c(c1)Oc1cc(OC(C)=O)ccc1C21OC(=O)c2ccc(C(=O)ON3C(=O)CCC3=O)cc21	63.6
CC1(C)S[C@@H]2[C@H](NC(=O)Cc3ccccc3)C(=O)N2[C@H]1C(=O)O [Penicillin G Sodium]	103
CCOc1cc2ncc(C#N)c(Nc3ccc(F)c(Cl)c3)c2cc1NC(=O)/C=C/CN(C)C [Pelitinib (EKB-569)]	0.62
CC(C)=CCC[C@](C)(O[C@@H]1O[C@H](CO)[C@@H](O)[C@H](O)[C@H]1O)[C@H]1CC[C@]2(C)[C@@H]1[C@H](O)C[C@@H]1[C@@]3(C)CC[C@H](O)C(C)(C)[C@@H]3[C@@H](O[C@@H]3O[C@H](CO)[C@@H](O)[C@H](O)[C@H]3O[C@@H]3O[C@@H](C)[C@H](O)[C@@H](O)[C@H]3O)C[C@]12C [Ginsenoside Re]	106
C[C@H](CCC(=O)O)[C@H]1CC[C@H]2[C@@H]3[C@@H](O)C[C@@H]4C[C@H](O)CC[C@]4(C)[C@H]3CC[C@]12C [Ursodiol (Actigal Urso)]	100
CCCCOc1nc(N)c2c(n1)N(Cc1cccc(CN3CCCC3)c1)CC(=O)N2	93.4
CCOC(=O)[C@H](CCc1ccccc1)N[C@@H](C)C(=O)N1Cc2cc(OC)c(OC)cc2C[C@H]1C(=O)O [Moexipril HCl]	109
CS(=O)(=O)c1ccc(C2=C(c3ccccc3)C(=O)OC2)cc1 [Rofecoxib (Vioxx)]	101
CN(CCOc1ccc(CC2SC(=O)NC2=O)cc1)c1ccccn1 (stereo unspecified) [Rosiglitazone HCl]	109
Cc1cc(NC(=O)Nc2ccc(N(C)C)cc2)c2cc(F)cc(F)c2n1	105
CCN(CCCc1ccccc1)CCCc1ccccc1 [Alverine Citrate]	87.4
COc1ccc(C2CC(=O)c3c(O)cc(OC4OC(COC5OC(C)C(O)C(O)C5O)C(O)C(O)C4O)cc3O2)cc1OC (stereo unspecified) [Methyl-Hesperidin]	107
CNC(=O)CN1CCC(Oc2cc3c(Nc4cccc(Cl)c4F)ncnc3cc2OC)CC1	93.1
CC1OC(OC2C(CO)OC(OCC3OC(OC(=O)C45CCC(C)(C)CC4C4=CCC6C7(C)CCC(OC8OCC(O)C(O)C8O)C(C)(CO)C7CCC6(C)C4(C)CC5)C(O)C(O)C3O)C(O)C2O)C(O)C(O)C1O (stereo unspecified) [Hederacoside D]	99.3

Compound	cell viability [%]
C=C[C@@H]1C[C@]1(NC(=O)[C@@H]1C[C@@H](Oc2ncc(OC)c3ccc(Cl)cc23)CN1C(=O)[C@@H](NC(=O)OC(C)(C)C)C(C)(C)C)C(=O)NS(=O)(=O)C1CC1 [Asunaprevir]	97.9
C=C(Cc1ccccc1Cl)C(=O)OCC	98.2
O=C(O)C1=C(CSc2nnnn2CS(=O)(=O)O)CS[C@@H]2[C@H](NC(=O)[C@H](O)c3ccccc3)C(=O)N12 [Cefonicid sodium]	105
Fc1ccc(Cl)cc1-c1nc(Nc2ccncc2)c2nccnc2n1	96
Cc1cccc(Nc2nc(-c3ccncc3)cs2)c1	84.9
COc1cc([C@H]2OC[C@H]3[C@@H]2CO[C@@H]3c2ccc(O[C@@H]3O[C@H](CO)[C@@H](O)[C@H](O)[C@H]3O)c(OC)c2)ccc1O[C@@H]1O[C@H](CO)[C@@H](O)[C@H](O)[C@H]1O [Pinoresinol diglucoside]	103
C1=Cc2ccccc2Nc2ccccc21 [Iminostilbene]	108
O=C(O)CSc1nnc(Br)n1-c1ccc(C2CC2)c2ccccc12 [Lesinurad]	101
CCCCN(Cc1ccc(C(=O)NO)cc1)C(=O)Nc1ccccc1 [Nexturastat A]	2.04
CC(C)c1cc2c(N3CCN(C4=NCC(C)(C)S4)CC3)ncnc2s1 [MI-3 (Menin-MLL Inhibitor)]	72.3
Clc1ccc(CSC(Cn2ccnc2)c2ccc(Cl)cc2Cl)cc1 (stereo unspecified) [Sulconazole Nitrate]	44.8
CC1=CC(=O)CC(C)(C)C1=O [Ketoisophorone]	105
CN1CCc2c(c3ccccc3n2Cc2ccc(C(=O)NO)cc2)C1 [Tubastatin A hydrochloride]	43.6
CCC[C@@H]1C[C@@H](C(=O)N[C@@H]([C@H]2O[C@H](SC)[C@H](O)[C@@H](O)[C@H]2O)[C@@H](C)O)N(C)C1 [Lincomycin hydrochloride (Lincocin)]	91.7
COc1cc2c(cc1OC)-c1cc3ccc(OC)c(OC)c3c[n+]1CC2 [Palmatine chloride]	86
COc1ccc(C(=O)CC2(O)C(=O)Nc3c(Cl)ccc(Cl)c32)cc1 (stereo unspecified)	2.04
CCNC(=O)Nc1ccc(-c2nc(N3CCOC[C@@H]3C)c3c(n2)C(C)(C)S(=O)(=O)C3)cc1	26.9
C=C[C@]1(C)C[C@@H](OC(=O)CSCCN(CC)CC)[C@]2(C)[C@H](C)CC[C@]3(CCC(=O)[C@H]32)[C@@H](C)[C@@H]1O [Tiamulin]	87.9
